Laboratory results taken from ChEMBL document CHEMBL3988442, “University of Dundee, Small-Polar-MMV Screening Library” (2021).
Screen size: about 48,000 compounds; about 13,000 (27%) showed an effect of 50% or more. Some of the results follow.

Tested on: Wolbachia pipientis
Assay: Anti-Wolbachia Cell-Based Screen
Type: functional
Set-up: scale not given: in the data most compounds retested in dose-response had high values
Conditions: 5 µM

| Compound | Percent Effect [%] |
| --- | --- |
| Cc1cccc(CC(=O)Nc2cccnc2N2CCC(CO)CC2)c1 | -12.05 |
| Cn1ccc(C(=O)NC2CCC23CCN(Cc2ccc(F)cc2)CC3)c1.O=C(O)C(F)(F)F (configuration not stated) | 104.6 |
| O=C1CO[C@@H]2CN(C(=O)CCc3ccccc3)C[C@H]2N1 | -22.36 |
| Cc1ccc(Cl)cc1C(=O)N1CCC2(CC1)c1ccccc1[C@@H](N)[C@@H]2O | -15.25 |
| Cn1nccc1-c1nc2c(cc1C(=O)O)CCN(C(=O)C1CC1)CC2.O=C(O)C(F)(F)F | -10.62 |
| O=C(c1cnco1)N1C[C@@H]2CC[C@H](Oc3ccccc3F)[C@@H]2C1 | -11.33 |
| O=C(c1nnn(-c2ccccc2F)c1-c1ccccn1)N1CCSCC1 | 6.252 |
| CCN(C(C)=O)C1CCN(c2nccc(C3CCCC3)n2)C1 (configuration not stated) | 3.77 |
| Cc1sc(-c2ccco2)nc1C(=O)N1CCCC1Cn1cccn1 (configuration not stated) | 99.48 |
| COc1nn(C)cc1C(=O)N1CCC(C)CC1 | 127.9 |
| O=C(CCn1cncn1)NCCOc1cccc(Cl)c1 | 114.1 |
| Cc1oc(CNC(=O)Cc2cccc(OC(F)F)c2)cc1C(=O)O | 1.075 |
| COc1ccc(C(=O)N2C[C@@H](C(=O)O)[C@H](c3cccc(F)c3)C2)c(O)c1 | -6.268 |
| CCCN1CCCn2nc(CNC(=O)CCc3scnc3C)cc2C1 | 1.883 |
| CC(C)CNC(=O)[C@H]1CCS(=O)(=O)[C@@H]2CN(Cc3cccnc3)C[C@H]12 | 94.11 |
| Cc1ccnc(OCC(=O)N2CCC(C(N)=O)CC2)n1 | -0.2918 |
| COc1cccc(OCC(=O)N2CCC3(CC2)[C@H](O)C[C@@H]3OC)c1 | 6.956 |
| CC(C)(C)Oc1ccc(NCC(=O)NCc2ccco2)cc1 | 90.6 |
| FC(F)(F)c1cc(NCCn2ncnn2)nc(-c2cccnc2)n1 | -6.298 |
| Cc1ccc(S(=O)(=O)Nc2c(C)nc(N3CCCC3)nc2C)cc1 | 15.76 |
| CN1CCN(C2CCN(CCOc3ccccc3F)CC2)C1=O | 107.7 |
| Cc1nc2cc(O)nn2c(C)c1CCC(=O)NCc1cc(Br)cs1 | 111.2 |
| CCSCCNC(=O)c1cnc(-c2ccccc2)nc1O | -4.027 |
| C[C@@H]1CN(C2(C(=O)N(C)C)Cc3ccccc3C2)C[C@H](C)O1 | 1.411 |
| O=S(=O)(c1cccc(F)c1)N1C[C@@H]2CC[C@H](C1)N(Cc1ccccc1)C2 | 7.587 |
| CCC(C)Nc1ccc(-c2nc(-c3cccc(OC)c3OC)no2)cn1 (configuration not stated) | 24.9 |

| Compound | Percent Effect [%] |
| --- | --- |
| Cc1cnc(N2CCC3(CC2)C(c2ccccc2)CC(=O)N3C)nc1 (configuration not stated) | 8.622 |
| CC(NC(=O)c1ccc2c(c1)OCC(=O)N2)c1ccccc1F (configuration not stated) | -1.956 |
| Cc1cc(C(=O)N(C)S(C)(=O)=O)ccc1F | -1.159 |
| COCC(=O)N1Cc2cn(C)nc2C(COc2cccnc2)C1 (configuration not stated) | -3.351 |
| Cn1ccnc1CN1CCC2(CC(=O)N(c3cccc(F)c3)C2)C1.O=C(O)C(F)(F)F (configuration not stated) | 10.35 |
| CC(C)c1cc2c(s1)NC(c1ccccc1)NC2=O (configuration not stated) | 97.8 |
| CCSc1ccc(C(=O)N2CC[C@](C)(O)[C@H](C)C2)s1 | 109.4 |
| Cc1cc(C)n(CCN2CCN(C(=O)c3ccc(Br)o3)CC2)n1 | 17.42 |
| Cc1nonc1CN(C)Cc1nc(-c2ccccc2Cl)oc1C | -14.91 |
| O=C(O)C(F)(F)F.O=C(O)C(F)(F)F.O=C(O)c1cc2c(nc1-c1ccsc1)CCN(C1CCOC1)CC2 (configuration not stated) | -18.13 |
| COc1ccc(S(=O)(=O)N2CCC(OCc3ccccn3)C2)cc1Br (configuration not stated) | 4.781 |
| Cc1noc(C)c1C(=O)NCC(C)N1CCc2ccccc21 (configuration not stated) | 136.7 |
| O=C(NCCn1ccnc1)c1ccn(-c2cccc(F)c2)n1 | 3.245 |
| Cc1cnn(CC2CN(Cc3nc4ccccc4s3)CCO2)c1 (configuration not stated) | 112.2 |
| c1ccc(-c2nc3c(c(NCCn4cccc4)n2)CCNCC3)nc1 | -2.581 |
| CNC(=O)N1CCN(C(=O)C(C)C)CC2(CC(=O)N(C)C2)C1 (configuration not stated) | -13.05 |
| Cc1cc(CN(C)C(=O)c2ccc(F)cc2Br)no1 | -8.681 |
| O=C(c1cc(Cl)ccc1OC1CCN(C2CCCC2)CC1)N1CC(O)C1 | 4.812 |
| CN(Cc1ccccc1)CC(C)(C)NC(=O)c1ccc(C(N)=O)cn1 | 12.65 |
| CCN(CC)CC1CN(Cc2c(C)noc2C)Cc2nccn2C1 (configuration not stated) | -2.257 |
| Cl.Cn1nc(C2CCCN(Cc3cc(F)ccc3F)C2)c2nccnc21 (configuration not stated) | 109 |
| Cc1ccc(C(NC(=O)C2CC2)c2cccc(S(C)(=O)=O)c2)cc1 (configuration not stated) | 85.76 |
| Cn1cnc2cc(C(=O)NS(=O)(=O)c3ccc(F)cc3)ccc21 | -13.37 |
| Cc1ncc2c(n1)CN(Cc1cn3ccsc3n1)CC2 | -12.96 |
| CC(C)(C)c1cc(C[C@H]2CNCC[C@H]2CC(=O)NCc2cccs2)no1 | 1.711 |
| CCc1ccc(CNC(=O)Nc2cc(C)on2)s1 | -14.37 |

| Compound | Percent Effect [%] |
| --- | --- |
| Cn1cccc1C(=O)N1CCCC2(CCN(CCN3CCCC3)C2=O)C1.O=C(O)C(F)(F)F (configuration not stated) | -2.422 |
| CCOc1ccc(C(=O)CCC(=O)NCc2cncn2CC)cc1C | -8.028 |
| Cc1noc(COCC(=O)Nc2cc(C)c(Br)cn2)n1 | -3.051 |
| CCOCC1CN(CCOCc2ccccc2)Cc2c1cnn2C (configuration not stated) | -3.92 |
| Cc1noc([C@@]23CCO[C@@H]2CCN(C(=O)c2cc(C)on2)C3)n1 | 4.569 |
| Cc1nc(C)n(CC2CCCCN2CCCS(C)(=O)=O)n1 (configuration not stated) | 12.99 |
| O=C(NCc1ccc(Br)c(F)c1)Nc1cn[nH]c1 | 110.2 |
| CCNC(=O)C1CCN(Cc2ccc(C(=O)Nc3cnns3)cc2)C1 (configuration not stated) | 106 |
| O=C(CC1CC1)N[C@@H]1CN(C(=O)c2cccs2)C[C@@H]2CCCO[C@@H]21 | 73.18 |
| O=C(c1cccc2c1OCO2)N1CCCC1c1noc(C2CC2)n1 (configuration not stated) | -8.169 |
| CC(=O)Nc1ccc(C(=O)Nc2cnc3n2CCCC3)c(C)c1 | -9.74 |
| Cc1cc(C(=O)NCCN2CCCC(C)C2)nn1C (configuration not stated) | -3.799 |
| CC(C)(C)c1ncc(C(=O)NCCSc2ccccn2)c(O)n1 | 2.392 |
| CC(C(=O)N1CCCN(c2ccccc2C#N)CC1)n1cccn1 (configuration not stated) | 129.1 |
| CC(C)CC(=O)N1CC(=O)c2sc(Nc3ccc(F)cc3)nc2C1 | 97.08 |
| COCC(=O)N1CCCC1c1nc(C)c2c(n1)N(CC(C)C)C(=O)CC2 (configuration not stated) | 117 |
| Cc1nc(CN2C[C@@H]3CN(C(=O)CC(F)(F)F)C[C@@H]3C2=O)cs1 | -5.241 |
| Cc1cccc2c1nc(CCO)n2-c1ccc(C(=O)N2CCOCC2)o1 | -4.594 |
| Cc1n[nH]cc1CNC(=O)Nc1cccc(OCC(F)(F)F)c1 | -23.93 |
| Cn1nnc2c1C(COCC1CC1)CN(C(=O)[C@H]1CCCO1)C2 (some centres not stated) | 10.79 |
| Cc1nc(NCCSc2nnc(C)s2)c2cccnc2n1 | -15.89 |
| CCc1cnc(N2CCc3cc(C(=O)NC)c(N(C)C)nc3CC2)nc1.O=C(O)C(F)(F)F | 91.47 |
| CCn1cc(-c2cc(C(F)F)n3nc(CC(=O)O)nc3n2)cn1 | 108.3 |
| Cc1nc(CNC(=O)CC2C(=O)NCCN2CCC(C)C)n[nH]1 (configuration not stated) | 13.35 |
| CCN(CC)S(=O)(=O)c1ccc2c(c1)N(Cc1ccccn1)C(=O)CS2 | 124.5 |
| COC(=O)C(NC(=O)CC(C)C)c1cc(F)ccc1F (configuration not stated) | 110.3 |

| Compound | Percent Effect [%] |
| --- | --- |
| CS(=O)(=O)c1ccccc1C(=O)NCC1Cc2ccccc2O1 (configuration not stated) | -10.07 |
| Cc1ccc(CN2CC[C@H]3[C@H](CO[C@H]3CN(C)C)C2)o1.O=C(O)C(F)(F)F.O=C(O)C(F)(F)F | -5.785 |
| O=C(NCCNc1cnccn1)N1CCc2ccccc2C1 | 3.9 |
| Cc1ncc(S(C)(=O)=O)c(N2Cc3ccccc3C2)n1 | 20.01 |
| c1cc(CNCc2ccnc(N3CCOCC3)c2)c2c(c1)OCCCO2 | 13.14 |
| CN(Cc1ccc2c(c1)OCCO2)C(=O)NCCc1cnn(C)c1 | 10.28 |
| Cc1nccc(CNC(=O)NCC(C)Oc2ccccc2F)n1 (configuration not stated) | -7.985 |
| COc1ncccc1CNC(=O)c1cccnc1O | -6.886 |
| Cn1ncc(N2CCN(Cc3ccc(S(C)(=O)=O)cc3)CC2)cc1=O | -9.751 |
| Cc1nccn1-c1ccc(=O)n(CCNC(=O)c2ccncc2)n1 | 97.47 |
| CCCn1nc(C)c(CN2CC3(CCOC3)CCC2=O)c1C (configuration not stated) | -15.65 |
| CN1C(=O)C(c2ccccc2)CC12CCN(CCOCCO)CC2 (configuration not stated) | 13.34 |
| O=C(O)C(F)(F)F.O=C(c1cocn1)N1CC[C@H]2OCC[C@@]2(COc2ncccc2F)C1 | 4.073 |
| COc1ccc(OC)c(S(=O)(=O)NCC2(OC)CCSC2)c1 (configuration not stated) | -19.77 |
| CC(C)Oc1ccc(CN2CCN3CCN(C)CC3C2)cc1CO (configuration not stated) | 9.29 |
| Cc1cc(C(F)(F)F)nc(CNC(=O)CCn2cccn2)n1 | 103.4 |
| CCC(C)c1noc(C2CCN(C(=O)c3cccnc3)CC2)n1 (configuration not stated) | -14.35 |
| COC(=O)[C@H]1C[C@@H](O)CCN1S(=O)(=O)c1cc(Cl)ccc1OC | -10.78 |
| CC(C)[C@@H]1CN(CCCOc2ccc(F)cc2)C[C@H]1NS(C)(=O)=O | 10.36 |
| CC1CCN(c2ccc3c(-c4ncc(C(=O)O)s4)noc3c2)CC1 | -16.58 |
| O=C(NCCCn1cncn1)N1CCCC(N2CCCC2)C1 (configuration not stated) | -12.43 |
| COCCN1CCC(CNC(=O)CCc2cc(F)ccc2F)C1 (configuration not stated) | -0.9804 |
| COc1ccc(C2CCCCCN2Cc2nnc(C)o2)cc1 (configuration not stated) | -42.58 |
| O=C(Cc1ccc2c(c1)CCC2)NC1CCN(Cc2ccccc2)CC1 | 7.244 |
